Measured values published in PubChem BioAssay (Tox21).
Records with an inconclusive call do not appear. Activity calls are given as the source filed them. The call rests on the fitted dose curve; in most records, active means well fitted cell-killing curve with a large enough effect in the repeat runs; inconclusive means weak or mixed curves, or effect the other way; inactive means no such curve, though single readings can be large or run the other way.

test: qHTS assay to identify small molecule antagonists of the retinoid-related orphan receptor gamma (ROR-gamma) signaling pathway - cell viability counter screen (AID 1159520); details: Tet-on RORgamma CHO cells viability, ATP luminescence, 16 h; series mostly up to 92.4 µM; further: nearly all actives have a fitted effect of over 50% in size
Description: U.S. Tox21 Program National Center for Advancing Translational Sciences [NCATS] NIH Chemical Genomics Center [NCGC] U.S. Environmental Protection Agency [EPA] National Institutes of Environmental Health Sciences [NIEHS] National Toxicology Program [NTP] U.S. Food and Drug Administration [FDA] Tox21 Assay Overview: Nuclear steroid hormone receptors are involved in many biological processes including inflammatory responses, cell proliferation, and apoptosis. Environmental factors or compounds disrupting these nuclear receptor pathways and gene expression may promote susceptibility to immunotoxicants and autoimmune diseases. One important group of these expression factors are the retinoid-related orphan receptors. To assess compounds that may interfere with the retinoid-related orphan receptor gamma (ROR-gamma) transcription factor, a cell-based luciferase assay was used. The CHO cell-based assay utilizes a TET-inducible ROR expression factor and ROR response element-LUC reporter gene. Reporter gene activity was induced using Doxycycline Hyclate and measured after 16 hr incubation. Tet-on ROR gamma CHO cells were used to screen against the Tox21 10K compound library for cytotoxicity by measuring the viability of the cells based on the quantitation of the ATP.
Tox21 Assay Protocol Summary: Tet-on ROR gamma CHO cells were dispensed at 1,000 cells in 4 uL of culture medium per well into white wall/solid bottom 1536-well plates using a Multidrop Combi (Thermo Scientific, Waltham, MA) dispenser. Following incubation at 37 C and 5% CO2 for 4 hr, 23 nL of compounds dissolved in DMSO, positive controls or DMSO only were transferred by a Pintool station (Kalypsys, San Diego, CA) and after 2 hr incubation at 37 C, one ul of 1 uM (final concentration) of Doxycycline Hyclate was added to all the wells by using a Flying Reagent Dispenser (FRD) (Aurora Discovery, San Diego, CA). After 16 hr incubation at 37 C and 5% CO2, 5 uL of CellTiter-Glo reagent (Promega Corporation, Madison, WI) was added to each assay plate using FRD. After 30 min incubation at room temperature, luminescence was quantified on a ViewLux plate reader (Perkin Elmer, Waltham, MA).
On the % scale 0 is the no-effect control and ±100 the full control effect.

Row | Structure (SMILES) | outcome | activity, negative = cytotoxicity
1 | COC(/C=C(\C)CCC=C(C)C)OC | inactive | –
2 | C=C(C)C(=O)OCCCCCCOC(=O)C(=C)C | inactive | –
3 | C=CCOCC(O)CCl (stereo not given) | inactive | –
4 | C[C@H](CCC(=O)O)[C@H]1CC[C@H]2[C@@H]3[C@H](O)C[C@@H]4C[C@H](O)CC[C@]4(C)[C@H]3C[C@H](O)[C@]12C | inactive | –
5 | CCOc1ccc(NC(=O)OC(C)C)cc1OCC | inactive | –
6 | Nc1ccc(S(=O)(=O)Nc2ccccn2)cc1 | inactive | –
7 | NS(=O)(=O)c1cc2c(cc1Cl)NC(CC1CCCC1)NS2(=O)=O (stereo not given) | inactive | –
8 | CCCCC(CC)CNC(=O)CC(C)OC(=O)CCC(=O)O (stereo not given) | inactive | –
9 | C[C@H]1O[C@H](O[C@H]2[C@H](O)[C@@H](O)[C@@H](O[C@H]3[C@H](O)[C@@H](O)[C@H](O)O[C@@H]3CO)O[C@@H]2CO)[C@H](O)[C@@H](O)[C@@H]1N[C@H]1C=C(CO)[C@@H](O)[C@H](O)[C@H]1O | inactive | –
10 | CC(C)CCO | inactive | –
11 | C=CCCCCCCCCCCC | – | 3.91% [at 8.39 µM] (inactive)
12 | O=C(O)c1ccc(OCCN2CCCCC2)cc1 | inactive | –
13 | C[C@@H]1C[C@H]2[C@@H]3C[C@H](F)C4=CC(=O)C=C[C@]4(C)[C@@]3(F)[C@@H](O)C[C@]2(C)[C@@]1(O)C(=O)CO | inactive | –
14 | OC[C@@H](O)[C@H](O)[C@@H](O)[C@@H](O)CO | inactive | –
15 | CCCCC/C=C/CC(=O)OC | inactive | –
16 | Nc1cc(C(=O)O)ccc1Cl | inactive | –
17 | CCOC(=O)CC(CC(=O)OCC)(OC(C)=O)C(=O)OCC | inactive | –
18 | OCCCCCCCl | inactive | –
19 | CO/N=C(/C(=O)N[C@@H]1C(=O)N2C(C(=O)O)=C(Cn3nnc(C)n3)CS[C@H]12)c1csc(N)n1 | inactive | –
20 | CCCC(C)CC (stereo not given) | inactive | –

Row | Structure (SMILES) | outcome | activity, negative = cytotoxicity
21 | Nc1ccc(C(=O)OCC(O)CO)cc1 (stereo not given) | inactive | –
22 | CC(=O)N(CC(O)CO)c1c(I)c(C(=O)NCC(O)CO)c(I)c(C(=O)NCC(O)CO)c1I (stereo not given) | inactive | –
23 | COc1ccc(OC)c(NC(=O)CC(C)=O)c1 | inactive | –
24 | CC(C)COC(=O)COc1ccc(Cl)cc1Cl | inactive | –
25 | COC(=O)CCC(=O)O | inactive | –
26 | CCN1CN(CC)CN(CC)C1 | inactive | –
27 | COCCOCCOCCOC | inactive | –
28 | CC(=O)Nc1ccc(C)cc1 | inactive | –
29 | Cc1ccccc1C(=O)N1CC/C(=N\OS(=O)(=O)O)c2ccc(Cl)cc21 | inactive | –
30 | CN[C@@H]1[C@@H](O)[C@@H](O[C@@H]2[C@H](O)[C@H](O[C@H]3OC(CN)=CC[C@H]3N)[C@@H](N)C[C@H]2N)OCC1(C)O (stereo not given in full) | inactive | –
31 | Nc1cc(S(=O)(=O)O)ccc1S(=O)(=O)O | inactive | –
32 | C=CCOc1cc(Cl)ccc1C(=O)NCCN(CC)CC | inactive | –
33 | O=C1OC(=O)c2cc(Oc3ccc4c(c3)C(=O)OC4=O)ccc21 | inactive | –
34 | CCOC(=O)CCc1ccccc1 | inactive | –
35 | OC(CCN1CCCCC1)(c1ccccc1)c1ccccc1 | inactive | –
36 | CCCO | inactive | –
37 | CC(C)c1ccccc1O | inactive | –
38 | CC(C)COC(=O)/C=C/c1ccccc1 | inactive | –
39 | CNC(=O)C(c1ccccc1)c1ccccc1 | inactive | –
40 | CC(C)(C)NCCO | inactive | –
